The source of these data is PubChem BioAssay (EPA / NIEHS).

Molecules are shown by their SMILES. Results filed as inconclusive are left out. The source made the active and inactive calls. Rule for the calls: active = hit-call score of the fitted dose curve at least 0.9, where 1 is the maximum; inconclusive = response in the unintended direction; inactive = score below 0.9.

The assay addresses Cytochrome P450 2C19 (Homo sapiens) (UniProt P33261). As to the kind of experiment: NVS_ADME_hCYP2C19: NovaScreen (NVS) CYP450-related Enzyme Activity (ADME) Assay for human CYP2C19 (AID 2283113).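 For AC50: potency for inhibition seen as loss of fluorescent signal.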 The procedure: NVS_ADME_hCYP2C19 is a biochemical, single-readout assay that uses extracted gene-proteins from insect cells in a cell-free assay. Measurements were taken 1 hour after chemical dosing in a 96-well plate.NVS_ADME_hCYP2C19 is one of one assay component(s) measured or calculated from the NVS_ADME_hCYP2C19 assay. It is designed to make measurements of enzyme activity, a form of enzyme reporter, as detected with fluorescence intensity signals by Fluorescence technology.Data from the assay component NVS_ADME_hCYP2C19 was analyzed into 1 assay endpoint. This assay endpoint, NVS_ADME_hCYP2C19, was analyzed in the positive analysis fitting direction relative to Acetonitrile as the negative control and baseline of activity. Using a type of enzyme reporter, loss-of-signal activity can be used to understand changes in the enzymatic activity as they relate to the gene CYP2C19. Furthermore, this assay endpoint can be referred to as a primary readout, because this assay has produced multiple assay endpoints where this one serves a enzymatic activity function. To generalize the intended target to other relatable targets, this assay endpoint is annotated to the cyp intended target family, where the subfamily is xenobiotic metabolism.
Binding assays used specific radioligands (tritiated, iodinated) with non-radioactive competitive displacement ligands in agonist or antagonist protocols (as indicated) and various reference compounds and inhibitors to titrate specific binding to receptors and transporters. Most enzyme assays (CYPs, kinases, phosphatases, proteases, HDACs) used recombinant protein and specific substrates (fluorescence mostly, some colorimetric and radioactive) and inhibitors, followed by a biochemical separation of substrate and product. All assays for the biochemical HTS were initially run in duplicate at a single concentration (10 uM for CYP450 assays and 25 uM for all others). […] Each assay was run with positive and negative controls, and concurrent controls on every plate. The follow-up (secondary) screen tested active chemical-pairs in concentration series, as well as a few additional assays not tested in the primary screen, some selected negative inactives, and several cases re-run in the concentration series for confirmatory purposes.
For `CCc1c(C(=O)NN2CCCCC2)nn(-c2ccc(Cl)cc2Cl)c1-c1ccc(Br)cc1`, the compound was called inactive.
As usually defined, the AC50 is the concentration at which the activity in the assay is half-maximal. On to `C=CCOC(=O)c1ccccc1C(=O)OCC=C`, for which the concentration at half-maximal activity (AC50) is 2.99 µM (active).
Same read-out and setting: the result for `COc1ccc(S(=O)(=O)N2C(=O)[C@@](c3ccccc3OC)(N3C[C@H](O)C[C@H]3C(=O)N(C)C)c3cc(Cl)ccc32)c(OC)c1` reads 6.95 µM (active); that for `CCOC(=O)CCC(=O)OCC`, 15.4 µM (active).
On the same count and under the same terms, in the case of `Cc1cccc([N+](=O)[O-])c1C` it was 18.6 µM (active); in that of `Oc1ccc2c(c1)OC[C@@H](N1CCC(O)(c3ccc(F)cc3)CC1)[C@H]2O`, 7.71 µM (active).
For the compound `Cc1c(C(=O)O)c(O)cc2c1C(=O)c1c(O)c([C@@H]3O[C@H](CO)[C@@H](O)[C@H](O)[C@H]3O)c(O)c(O)c1C2=O`, the result was inactive.
On the same count and under the same terms, in the case of `CN1CCN(Cc2cc(-c3ccc4[nH]c(=O)oc4c3)co2)[C@@H](c2ccc(F)cc2)C1` it was “inactive”; in that of `CC1=C(/C=C/C(C)=C/C=C/C(C)=C/CO)C(C)(C)CCC1`, “inactive”.
Regarding `CNCc1cc(F)ccc1Oc1ccc(Cl)c(Cl)c1`, the AC50 is 1.11 µM (active).
The same measure, in the same setting: in the case of `CCCCC(CC)COC(=O)CC(C(=O)OCC(CC)CCCC)S(=O)(=O)O` (stereo unspecified) it was 4.49 µM (active).
